# According to ChEMBL document CHEMBL1201862, “PubChem BioAssay data set” (2004):
# The campaign covered roughly 400,000 compounds. About 2,100 (0.53%) were called active. Inconclusive results (about 14%) are left out. How the calls were made is not given here. Many of the other results were omitted from the sample, so actives are more common in it than they were.
# Molecular target: Ataxin-2 (Homo sapiens) (UniProt Q99700)
# Experiment: qHTS for Inhibitors of ATXN expression.
# Format: functional
# Chain of Ataxin-2 (Homo sapiens) (Q99700 whole entry): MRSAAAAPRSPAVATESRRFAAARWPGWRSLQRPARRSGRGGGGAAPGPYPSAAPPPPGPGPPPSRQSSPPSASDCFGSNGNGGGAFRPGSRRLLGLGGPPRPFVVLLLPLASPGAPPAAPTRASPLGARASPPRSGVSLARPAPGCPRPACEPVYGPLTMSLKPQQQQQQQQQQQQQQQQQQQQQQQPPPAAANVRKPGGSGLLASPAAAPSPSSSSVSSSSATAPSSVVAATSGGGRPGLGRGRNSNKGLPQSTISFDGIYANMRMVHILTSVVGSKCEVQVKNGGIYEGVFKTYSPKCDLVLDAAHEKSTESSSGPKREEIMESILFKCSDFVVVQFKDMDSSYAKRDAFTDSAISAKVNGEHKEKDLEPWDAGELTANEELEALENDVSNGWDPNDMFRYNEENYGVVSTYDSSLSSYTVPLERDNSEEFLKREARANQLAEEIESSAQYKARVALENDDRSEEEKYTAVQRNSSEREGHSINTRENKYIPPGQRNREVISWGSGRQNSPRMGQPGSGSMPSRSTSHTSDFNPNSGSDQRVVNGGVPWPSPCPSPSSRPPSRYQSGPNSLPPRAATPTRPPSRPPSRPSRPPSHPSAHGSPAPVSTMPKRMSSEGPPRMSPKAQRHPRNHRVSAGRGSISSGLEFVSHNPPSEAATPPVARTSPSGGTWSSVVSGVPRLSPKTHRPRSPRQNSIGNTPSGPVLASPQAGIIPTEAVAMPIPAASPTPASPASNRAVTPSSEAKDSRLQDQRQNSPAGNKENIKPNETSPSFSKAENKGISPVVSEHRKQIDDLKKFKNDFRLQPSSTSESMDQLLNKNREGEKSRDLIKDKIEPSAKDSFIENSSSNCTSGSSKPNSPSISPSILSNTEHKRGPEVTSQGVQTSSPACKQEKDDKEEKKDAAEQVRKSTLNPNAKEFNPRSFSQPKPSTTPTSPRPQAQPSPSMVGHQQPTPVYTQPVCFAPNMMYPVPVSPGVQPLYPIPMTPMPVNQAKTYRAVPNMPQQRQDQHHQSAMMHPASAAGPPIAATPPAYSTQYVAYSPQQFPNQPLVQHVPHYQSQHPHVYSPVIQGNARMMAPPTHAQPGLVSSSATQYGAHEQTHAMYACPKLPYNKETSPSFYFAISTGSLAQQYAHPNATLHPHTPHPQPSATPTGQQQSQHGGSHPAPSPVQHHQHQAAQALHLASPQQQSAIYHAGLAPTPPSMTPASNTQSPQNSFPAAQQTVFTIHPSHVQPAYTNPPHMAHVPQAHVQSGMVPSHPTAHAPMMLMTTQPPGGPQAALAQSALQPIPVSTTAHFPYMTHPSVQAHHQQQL
row,Structure (SMILES),Potency
1,C=CCNC(=O)c1cc2c(=O)n3ccccc3nc2s1,inactive
2,Clc1cccc(-c2nc(NCCCN3CCOCC3)c3ccccc3n2)c1,inactive
3,Cn1sc2ccccc2c1=O,28.2 µM (active)
4,CC(CCc1ccccc1)NCC(O)c1cccc([N+](=O)[O-])c1 (centres undefined),inactive
5,COC(=O)C1=C(C)N(c2ccc(OC)cc2)C(C)=C(C(=O)OC)C1c1ccccc1,inactive
6,COCCN(CCOC)C(=O)CSc1ccc(S(=O)(=O)N2CCN(C)CC2)cn1,inactive
7,Clc1cccc(Cc2c(-c3ccco3)nc3ccc(Cl)cn23)c1,28.2 µM (active)
8,CC(C)C[C@H](NC(=O)c1[nH]cnc1C(=O)N[C@@H](Cc1ccccc1)C(=O)OC(C)(C)C)C(=O)OC(C)(C)C,25.1 µM (active)
9,Cc1ccc(S(=O)(=O)N2CCN(C(=O)COC(=O)Cc3ccc(Cl)cc3)CC2)c(C)c1,inactive
10,Cc1cc2c(cc1C)NC(CC(=O)Nc1ccccc1SC(F)(F)F)C(=O)N2 (centres undefined),inactive
11,CCO/C(O)=C(\C#N)c1cc(C)c2ccccc2n1,inactive
12,COc1ccc(NC(=O)c2ccc(-c3ccc(-c4noc(C)n4)cc3C)cc2)cc1N1CCN(C)CC1,39.8 µM (active)
13,CCOC(=O)c1c(NC(=O)COc2ccccc2OCC)sc2c1CC(C)(C)NC2(C)C,39.8 µM (active)
14,N#Cc1nc(/C=C/c2ccccc2)oc1NCCCN1CCOCC1,inactive
15,CCOc1ccc(/C=C/C(=O)c2cc(Br)ccc(=O)c2O)cc1,22.4 µM (active)
16,CC1CCN(c2ccc3c(c2)S(=O)(=O)c2cccc(C(=O)NCc4cccc(F)c4)c2C3=O)CC1,inactive
17,COCCn1c(-c2ccc(-c3ccc([N+](=O)[O-])cc3Br)o2)nc2c1c(=O)[nH]c(=O)n2CC(C)C,inactive
18,C(=N\Nc1ncnc2ccccc12)/c1ccccc1,inactive
19,CCN(CC)CCCNC(=O)CSc1c2c(nc3cc(Cl)ccc13)CCCC2,28.2 µM (active)
20,CC(=O)N1CCN(c2ccc(NC(=O)c3cccc(F)c3)cc2)CC1,inactive
21,Cc1ccc(C2(c3ccc(C)cc3)CC2C(=O)Nc2ccc([N+](=O)[O-])cc2O)cc1 (centres undefined),20 µM (active)
22,O=C(CCS(=O)(=O)c1ccccc1)N(CCCN1CCOCC1)c1nc2ccc(F)cc2s1,25.1 µM (active)

row,Structure (SMILES),Potency
1,NC(=O)c1c(NC(=O)c2ccc(S(=O)(=O)N3CCOCC3)cc2)sc2c1CCCCC2,inactive
2,O=C(COc1ccccc1Br)NCCC1=CCCCC1,inactive
3,COc1ccccc1C1CCCN1Cc1nc(-c2ccc(C)s2)oc1C (centres undefined),inactive
4,COc1ccccc1-c1cc(C(F)(F)F)nc(S(=O)(=O)CCCC(=O)Nc2cc(C)on2)n1,14.1 µM (active)
5,O=C(NCCOc1ccccc1)c1ccccc1Cl,inactive
6,COc1ccc(NC(=O)c2c(NC(=O)CCC(=O)O)sc3c2CCCCC3)cc1,inactive
7,O=C(COC(=O)C1=Cc2ccccc2OC1)NCc1ccco1,inactive
8,COc1ccc(-c2nc3cnccn3c2NCc2ccccc2)cc1SC1CCCCC1,inactive
9,O=c1oc2c(CN3CCOCC3)c(O)ccc2cc1-c1ccccc1,inactive
10,CCCc1cc(=O)oc2cc(O[C@@H]3O[C@H](CO)[C@@H](O)[C@H](O)[C@H]3O)ccc12,inactive
11,Cc1ccc(COc2ccsc2C(=O)NN)cc1,inactive
12,COc1cc(OC)cc(OC(=O)c2cccc(S(=O)(=O)N3CCN(C)CC3)c2)c1,inactive
13,O=C(c1ccc(Cl)cc1)C(CN1CCCCC1)c1ccccc1 (centres undefined),31.6 µM (active)
14,CN(C)CCNC(=O)c1cccc(-c2cnc3c(NC=O)cc(-c4ccc(F)cc4)cn23)c1,35.5 µM (active)
15,COc1cc(/C=C\C(=O)Nc2cc(=O)n(C)c(=O)n2C)cc(OC)c1OC,inactive
16,Cc1cc(O)nc2nc3ccccc3n12,inactive
17,Cc1cccc(N2CCN(C(=O)Cc3ccccc3[N+](=O)[O-])CC2)c1C,inactive
18,CCC[C@@H](CNC)NC[C@H](Cc1ccccc1)NCCCCc1ccccc1,39.8 µM (active)
19,O=C1c2cccc3c(O)ccc(c23)C(=O)N1Cc1ccco1,inactive
20,COC(=O)CC1C(=O)NCCN1C(=O)CSc1nc2ccccc2c(=O)n1CC(C)C (centres undefined),inactive
21,CN(C)c1ccc(/C=N/N(CCO)C2=NS(=O)(=O)c3ccccc32)cc1,inactive
22,O=C(Nc1ncccn1)c1cccc(Cl)c1,inactive

row,Structure (SMILES),Potency
1,CCCCc1c(-c2ccccc2OC)ncn1C1CCCC1,22.4 µM (active)
2,O=C(C1CCCCC1)N1C[C@@H](n2cc(-c3ccc(F)cc3)nn2)[C@H](O)C[C@@H]1c1ccc(Cl)cc1,22.4 µM (active)
3,CCc1nc2c(OCCC3CCCCC3)cccn2c1N(C)C(=O)C(C)C,35.5 µM (active)
4,COc1cc(OC)c(C(=O)OC(C)C(=O)Nc2cc(C(F)(F)F)ccc2Cl)cc1OC (centres undefined),inactive
5,CCN(CC(=O)NCc1ccc(F)cc1)C(=O)/C=C/c1cccs1,inactive
6,O=C(CC(=O)N/N=C/c1c(F)cccc1Cl)NCCc1ccccc1,inactive
7,Cc1ccc(NC(=O)c2ccc(Nc3c([N+](=O)[O-])cc([N+](=O)[O-])cc3[N+](=O)[O-])cc2)cc1,15.8 µM (active)
8,CCc1ccc2nc3nc(C)cc(C)c3c(N)c2c1,inactive
9,Cc1c(CC(=O)NCC(=O)N[C@H](Cc2ccccc2)C(=O)O)c(=O)oc2cc(O)ccc12,inactive
10,Cc1cccc(-c2ccc3[nH]c4c(c3c2)CCN2C[C@@H]([C@H](C)O)[C@@H](N(C)C(=O)Nc3ccc(F)cc3)C[C@@H]42)c1,25.1 µM (active)
11,O=C(Oc1ccc2c(-c3ccccc3)cc(=O)oc2c1)C1CCCCC1,inactive
12,O=S(=O)(NC1CCSc2ccccc21)c1ccc(Cl)nc1 (centres undefined),inactive
13,COc1ccc(OC)c(S(=O)(=O)Nc2ccc(O)c3ccccc23)c1,28.2 µM (active)
14,COc1cc(C)c2sc3ccccc3c(=O)c2c1NCCN(C)C,44.7 µM (active)
15,CC(C)(C)c1nc2ccccc2c2nnc(SCC(=O)Nc3nc4ccccc4s3)n12,35.5 µM (active)
16,CCN(CC)c1ccc(/C=C/c2ccc3ccc(OC)cc3[n+]2CC)cc1,2.82 µM (active)
17,Cc1ccc(S(=O)(=O)CCC(=O)OCC(=O)NC(C)c2ccccc2)cc1 (centres undefined),inactive
18,NC(=O)c1cc(S(=O)(=O)N2CCCCC2)cs1,inactive
19,COC(=O)c1ccc(COc2cccn3c(N(C)C(=O)CCC4CCCC4)c(C)nc23)cc1,35.5 µM (active)
20,CCN/N=C(\Cc1nc2ccccc2[nH]1)c1ccccc1,inactive
